Eleven compounds from PubChem BioAssay (NCATS) can be followed below.

Structures are written as SMILES. Inconclusive results are not listed. Calls of active or inactive are those of the source. Calls come from the whole dose curve; as a rule, active = well fitted cell-killing curve with a large enough effect; inconclusive = small, poorly fitted or top-dose-only effect, or effect the other way; inactive = no such curve, though single readings can be large or run the other way.

Experiment [1] can be described thus: Viability qHTS for spleen associated tyrosine kinase inhibitor (SYKi) naive MV4-11 cells (AID 1963823). Note: nearly all actives have a fitted effect of over 40% in size. The method in brief:
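Luminescence from CellTiter-Glo, developed 10 min at room temperature, gave viability of MV4-11 cells never exposed to SYK inhibitor. Cells (500/well) had been incubated with compounds for 72 hr under standard culture conditions.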

A short description of experiment [2]: Viability qHTS for spleen associated tyrosine kinase inhibitor (SYKi) drug resistant MV4-11 cells (AID 1963824). Note: nearly all actives have a fitted effect of over 35% in size. The essentials:
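SYK-inhibitor-resistant MV4-11 AML cells were seeded at 500 per well onto compound and cultured 72 hours (37 °C, 5% CO2). CellTiter-Glo was then added, and after 10 min at room temperature, luminescence gave viability.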
Potency is the fitted concentration of half-maximal effect.

As to `CC(C)=C1CC[C@]23CO[C@H](C2)[C@@](O)(C(=O)O)CCC13` (stereo partly drawn), the Potency result in experiment [1] is “inactive”.

Regarding `Oc1ccc2[nH]cc(CCCCN3CC=C(c4ccccc4)CC3)c2c1`, the Potency in experiment [1] was 8.41 µM (active); in experiment [2], 10.6 µM (active).

On to `CCCCCCC1C(=O)O[C@H](C)[C@H](NC(=O)c2cccc(NC=O)c2O)C(=O)O[C@@H](C)[C@@H]1OC(=O)CC(C)C` (stereo partly drawn), for which the Potency was 0.517 µM (active) in experiment [1] and 0.291 µM (active) in experiment [2].

On to `C=C1C2(C)CC3C(C)(O)C4=CC(=O)OC(C)(C)C4=CCC3(C)C13C(=O)OC(C)C3(O)C2=O` (stereo not drawn), for which the Potency result in experiment [1] was “inactive”.

For `COc1cc2c(cc1OC)[C@@]13CCN4CC5=CCO[C@H]6CC(=O)N2[C@H]1[C@H]6[C@H]5C[C@H]43`, the Potency result in experiment [1] and in experiment [2] was “inactive” throughout.

Consider `COc1cccc(NCC(F)Cn2c3ccc(Br)cc3c3cc(Br)ccc32)c1` (stereo not drawn), for which, in experiment [1], the Potency was 2.06 µM (active).

For `C[C@@H]1CCC/C=C/[C@H]2C[C@@H](O)C[C@@H]2[C@@H](O)/C=C/C(=O)O1`, the Potency in experiment [1] was 0.184 µM (active); in experiment [2], 0.146 µM (active).

On to `CCC(C)(OC(C)=O)C(=O)O[C@H]1[C@H](OC(C)=O)C[C@@H]2[C@@](C)([C@@H]3C[C@H]4C=CO[C@H]4O3)[C@H](C)C[C@H](OC(C)=O)[C@@]2(COC(C)=O)[C@@]12CO2` (stereo partly drawn), for which the Potency entry in experiment [1] was “inactive”.

On to `C[C@]12CC[C@H]3[C@@H](CCC4=C/C(=N/OCC(=O)O)CC[C@@]43C)[C@@H]1CC[C@@H]2O`, for which the Potency result in experiment [1] and in experiment [2] was “inactive” throughout.

On to `O=C(O)P(=O)(O)O`, for which the Potency result in experiment [1] and in experiment [2] was “inactive” throughout.

As for `C[C@]12CC[C@H](O)C[C@@H]1CC[C@@H]1[C@@H]2CC[C@]2(C)[C@@H](C3=CC(=O)OC3)CC[C@]12O`, the Potency was 3.21 µM (active) in experiment [1] and 2.55 µM (active) in experiment [2].
